Compounds with a hit are over-represented: about 1.6% of the library has one in this group of screens.
3CLpro inhibitor – SARS-CoV 3CLpro protease inhibitors, primary screen, biochemical, quenched FRET | Replicase polyprotein 1ab (Severe acute respiratory syndrome coronavirus), P0C6X7 | recombinant SARS-CoV 3CLpro, quenched FRET peptide cleavage | inhibition, % at 6 µM | actives 0.14% (n = 290,000) | AID 1706, 2009; in the data active = inhibition above about 12%
PfHsp40 yeast – rescue of yeast from PfHsp40 toxicity, primary screen, S. cerevisiae, ATP luminescence. S. cerevisiae expressing PfHsp40, growth rescue. growth rescue, % at 12.5 µM. actives 0.68% (n = 340,000). AID 504582, 2011; in the data active = growth rescue above about 28%, passing the limit was not always enough;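 note: yeast W303a lacking pdr1 and pdr3 grown in galactose medium; growth measured after three days at 30 °C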
BH1578 lux ind – inducers of Vibrio cholerae quorum light production without autoinducers, primary screen, BH1578 luxS cqsA deficient, single point; V. cholerae BH1578 lux reporter, luminescence, 6 h; activation, % at 18.7 µM; actives 0.16% (n = 350,000); AID 588436, 2011; in the data active = activation mostly above about 9.7%, no sharp cut-off
SSB-PriA inh – inhibitors of Klebsiella pneumoniae PriA binding to SSB C-terminal tail, primary screen, biochemical, AlphaScreen. AlphaScreen SSBct-PriA binding, biotinylated peptide. inhibition, % at 33 µM. actives 0.6% (n = 430,000); in the data active = inhibition mostly above about 37%, no sharp cut-off; inactive = mostly below about 20%;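 note: plate controls were negative control peptide for no effect and reference peptide for full effect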
PrP UTR inh – inhibition of PrP 5' UTR reporter expression; cell-based PrP 5' UTR mRNA reporter, plate reader; inhibition, % (test concentration not listed); actives 0.35% (n = 340,000); in the data active = inhibition above about 52%; note: 0 = median of the neutral control wells
PrPC surface inh – inhibitors of human cell surface prion protein PrPC, primary screen, cell-based, TR-FRET | Major prion protein (Homo sapiens), P04156 | TR-FRET read-out | inhibition, % at 13.8 µM | actives 0.43% (n = 370,000); in the data active = inhibition above about 24%; note: 0% = median of the test wells and 100% = reference compound wells
* hit, by the source's call.

What do the screens show for `ClCCN(CCCl)c1ccc(C=NNc2ncccn2)cc1`?
PfHsp40 yeast: 35*; BH1578 lux ind: -1; SSB-PriA inh: 4; PrP UTR inh: -49; PrPC surface inh: 6

Results for CCCC[N+]12C3C[C@H](C4[C@H](O)[C@]5(C[C@@H]41)c1ccccc1N(C)[C@@H]35)[C@H](CC)[C@H]2O (some centres not stated) ?
3CLpro inhibitor: -2; PfHsp40 yeast: 0; BH1578 lux ind: 0; SSB-PriA inh: 49*; PrP UTR inh: -21; PrPC surface inh: -16

What do the screens show for `Cc1ccc(NC(=O)[C@H]2Nc3cc(F)ccc3S(=O)(=O)N2)cc1C`?
SSB-PriA inh: -9

How did COc1cc(/C=N/NC(=O)c2cncc(Br)c2)cc([N+](=O)[O-])c1O do in these assays?
3CLpro inhibitor: 0; PfHsp40 yeast: -1; BH1578 lux ind: 0; PrP UTR inh: -25; PrPC surface inh: 6

How did CCCCOCCCn1c(NS(=O)(=O)c2ccc(F)cc2)c(S(=O)(=O)c2ccc(C)cc2)c2nc3ccccc3nc21 do in these assays?
SSB-PriA inh: 67*

What do the screens show for `COCCCn1c(SCc2nc(-c3cccc(Cl)c3)oc2C)nc2ccccc2c1=O`?
SSB-PriA inh: -6

What do the screens show for `Cc1ccc(NC(=O)NCc2ccc3c(c2)OCO3)cc1C`?
3CLpro inhibitor: 0; PfHsp40 yeast: -1; BH1578 lux ind: 0; SSB-PriA inh: 4; PrP UTR inh: -52; PrPC surface inh: -2

How did CC(C(=O)Nc1nc(-c2ccccn2)cs1)N1NC2=CCCC2=CC1=O (configuration not stated) do in these assays?
SSB-PriA inh: 95*

How did CSCc1cc(N(C)c2ccccc2)nc(-c2ccccn2)n1 do in these assays?
3CLpro inhibitor: 0; PfHsp40 yeast: 111*; BH1578 lux ind: inactive; SSB-PriA inh: -3; PrP UTR inh: -5; PrPC surface inh: 5

What do the screens show for `Cc1nc(-c2ccco2)sc1CNC(=O)c1csc(-c2ccccc2)n1`?
SSB-PriA inh: -1

Results for COc1ccc(S(=O)(=O)N2CCOC2CNC(=O)C(=O)NCCCn2ccnc2)cc1 (configuration not stated) ?
SSB-PriA inh: 102*

What do the screens show for `CN(C)c1ccc(CCCNS(=O)(=O)c2ccccc2Cl)cc1`?
SSB-PriA inh: 26

Results for CCCn1nnnc1NCc1cccc(Cl)c1 ?
3CLpro inhibitor: -4; PfHsp40 yeast: 0; BH1578 lux ind: -1; SSB-PriA inh: -11; PrP UTR inh: -42; PrPC surface inh: 6

Results for CC1(C)Cc2cccc(OCC(=O)NCCn3ccc(-c4ccsc4)n3)c2O1 ?
SSB-PriA inh: 3

What do the screens show for `COc1ccc(C(=O)N/N=C(\c2ccccc2)c2ccccn2)cc1OC`?
SSB-PriA inh: inactive

Results for COc1ccc(C(=O)N/C(=C\c2ccco2)C(=O)NCCCn2ccnc2)cc1 ?
3CLpro inhibitor: 1; PfHsp40 yeast: 1; BH1578 lux ind: 0; SSB-PriA inh: -1; PrP UTR inh: -19; PrPC surface inh: 2

What do the screens show for `CC1CC1C(=O)Nc1nc(-c2ccccn2)cs1` (configuration not stated)?
3CLpro inhibitor: 2; PfHsp40 yeast: 3; BH1578 lux ind: -4; SSB-PriA inh: 60*; PrP UTR inh: -21; PrPC surface inh: -1

How did CCCN1CCCc2cc(CCNC(=O)c3ccc(F)c(F)c3)ccc21 do in these assays?
SSB-PriA inh: 45

Results for CCOC(=O)c1c(C)oc2c1c1c(c3ccccc32)OCN(C2CCCCC2)C1 ?
SSB-PriA inh: 10

What do the screens show for `COc1ccc(OCC(=O)Nc2ccc(N3CCOCC3)c(Cl)c2)cc1`?
3CLpro inhibitor: -3; PfHsp40 yeast: 2; BH1578 lux ind: 8; SSB-PriA inh: -13; PrP UTR inh: -7; PrPC surface inh: 6

How did Cc1cccc(N=NC(=S)NNc2cccc(C)c2)c1 do in these assays?
PfHsp40 yeast: 2; BH1578 lux ind: -4; SSB-PriA inh: 52*; PrP UTR inh: -69; PrPC surface inh: 0

How did CCCN(Cc1cc2cccc(C)c2[nH]c1=O)C(=O)c1cccc(OC)c1 do in these assays?
3CLpro inhibitor: -1; PfHsp40 yeast: 72*; BH1578 lux ind: inactive; SSB-PriA inh: -7; PrP UTR inh: -17; PrPC surface inh: 7

Results for O=C(NNC(=S)Nc1ccc(Br)cc1)c1ccc(N2CCOCC2)c([N+](=O)[O-])c1 ?
3CLpro inhibitor: 1; PfHsp40 yeast: -1; BH1578 lux ind: 0; SSB-PriA inh: 7; PrP UTR inh: 1; PrPC surface inh: 0

Results for CC1=CC(C)(C)Nc2ccc(OC(=O)C(C)N3C(=O)c4ccccc4C3=O)cc21 (configuration not stated) ?
3CLpro inhibitor: 1; PfHsp40 yeast: 5; BH1578 lux ind: -4; SSB-PriA inh: 43*; PrP UTR inh: -12; PrPC surface inh: -7

Results for Cc1ccc(S(=O)(=O)/N=c2\sccn2C)cc1 ?
3CLpro inhibitor: -2; PfHsp40 yeast: 0; BH1578 lux ind: 46*; PrP UTR inh: -4; PrPC surface inh: 1

How did COC(=O)c1cccc2c1-c1ccccc1/C2=N/O do in these assays?
3CLpro inhibitor: 0; PfHsp40 yeast: 331*; BH1578 lux ind: inactive; PrP UTR inh: -10; PrPC surface inh: -6

What do the screens show for `C[C@H](CO)N1C[C@H](C)[C@@H](CN(C)S(=O)(=O)c2cccs2)Oc2c(NC(=O)C3CC3)cccc2C1=O`?
PfHsp40 yeast: -1; BH1578 lux ind: 0; SSB-PriA inh: -17; PrP UTR inh: -14; PrPC surface inh: -7

How did O=C(NN=Cc1c(O)n(Cc2ccc(F)cc2)c(=O)[nH]c1=O)c1ccccc1 do in these assays?
SSB-PriA inh: 4

Results for O=C(Nc1nc(-c2ccccn2)cs1)C1CCCCN1S(=O)(=O)c1cccs1 (configuration not stated) ?
SSB-PriA inh: 104*

Results for CCOc1ccccc1N1CCN(C(=O)c2cc(-c3cc(OC)ccc3OC)nc3ccccc23)CC1 ?
3CLpro inhibitor: 3; PfHsp40 yeast: 31*; BH1578 lux ind: inactive; SSB-PriA inh: 3; PrP UTR inh: -1; PrPC surface inh: -3

Results for Cc1c(C(=O)N(C)C)sc2nc(-c3ccccn3)[nH]c(=O)c12 ?
3CLpro inhibitor: -3; PfHsp40 yeast: 0; BH1578 lux ind: inactive; SSB-PriA inh: 47*; PrP UTR inh: -19; PrPC surface inh: -5

What do the screens show for `O=C(NCCn1ncc2c(=O)n(Cc3cccc(C(F)(F)F)c3)cnc21)c1ccc(Br)o1`?
SSB-PriA inh: -10

Results for O=C(NCC12CC3CC(CC(C3)C1)C2)N1CCN(c2ccccc2)CC1 ?
SSB-PriA inh: 10

How did COc1ccc2nc(-c3cccc(NS(=O)(=O)c4ccc5ccccc5c4)c3)cn2n1 do in these assays?
SSB-PriA inh: 7

What do the screens show for `CCOc1ccccc1Nc1cc(C(=O)OC)nc2ccc(F)cc12`?
SSB-PriA inh: -2

Results for CN(c1ccccc1)S(=O)(=O)c1ccc(C(=O)Nc2nc(-c3ccccn3)cs2)cc1 ?
SSB-PriA inh: 52*

Assay outcomes deposited in PubChem by several laboratories.
